From PubChem BioAssay
KCNQ2 inh – rat KCNQ2 potassium channel inhibitors, primary screen, cell-based, CHO-K1, FluxOR thallium flux, B-score; B-score at 10 µM; 20 min; active compounds read low; 1.1% of 310,000 active;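 active = fluorescence ratio B-score at most minus 3 library SDs, with starting brightness B-score within 2 library SDs, cut at about -5.5 in these data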
Target sequence (O88943 whole entry, looked up): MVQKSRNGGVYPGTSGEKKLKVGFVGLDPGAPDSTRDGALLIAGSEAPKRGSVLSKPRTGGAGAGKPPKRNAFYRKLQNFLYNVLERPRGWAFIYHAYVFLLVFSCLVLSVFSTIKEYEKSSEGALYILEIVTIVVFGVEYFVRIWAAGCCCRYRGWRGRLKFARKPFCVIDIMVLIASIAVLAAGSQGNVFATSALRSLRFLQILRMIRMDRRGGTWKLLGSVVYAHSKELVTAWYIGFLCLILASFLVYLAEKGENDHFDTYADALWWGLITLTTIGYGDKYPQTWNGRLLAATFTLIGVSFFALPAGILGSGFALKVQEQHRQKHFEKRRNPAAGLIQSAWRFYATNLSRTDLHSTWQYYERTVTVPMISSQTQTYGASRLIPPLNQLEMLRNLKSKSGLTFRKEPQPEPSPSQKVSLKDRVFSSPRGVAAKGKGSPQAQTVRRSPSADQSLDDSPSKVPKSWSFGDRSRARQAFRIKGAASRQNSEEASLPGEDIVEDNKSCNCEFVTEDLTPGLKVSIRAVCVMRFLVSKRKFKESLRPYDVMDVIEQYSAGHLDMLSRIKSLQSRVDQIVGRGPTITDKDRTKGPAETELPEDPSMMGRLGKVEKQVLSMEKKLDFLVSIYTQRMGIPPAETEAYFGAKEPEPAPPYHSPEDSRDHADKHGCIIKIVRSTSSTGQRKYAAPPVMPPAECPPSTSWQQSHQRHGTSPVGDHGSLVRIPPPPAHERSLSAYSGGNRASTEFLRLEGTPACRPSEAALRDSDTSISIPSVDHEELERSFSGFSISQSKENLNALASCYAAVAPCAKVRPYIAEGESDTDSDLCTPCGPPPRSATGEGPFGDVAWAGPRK
KCNQ2 pot – potentiators of rat KCNQ2 potassium channel; Potassium voltage-gated channel subfamily KQT member 2 (Rattus norvegicus), O88943; CHO-K1 KCNQ2, FluxOR thallium flux fluorescence; active compounds read high; B-score at 10 µM; 0.54% of 310,000 active;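 active = fluorescence ratio B-score at least 3 SD of library B-scores, with initial fluorescence B-score within 3 of them, cut at about 5.3 in these data; same plate scores as AID 2156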;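 also: B-score of peak minus minimum over baseline fluorescence ratio after K+ and Tl+ stimulus; positive B-score means potentiation of KCNQ2 with more thallium influx and brighter signal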
Kir21 conf inh – mouse Kir2.1 channel blockers, retest, confirmation, cell-based, FluxOR thallium flux, duplicate; shares compounds with KCNQ2 pot; Kir2.1-expressing cells, FluxOR thallium flux fluorescence; active compounds read low; Tl flux remaining, % of negative control (active compounds read low), % at 10 µM; 41% of 2,300 active; AID 2032, 2009;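 active = Primary-screen hit whose thallium flux fell at least 3 control SD below untreated wells in both duplicates, with normal baseline fluorescence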;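 also: 0% = blank wells without stimulus and 100% = stimulated no-compound controls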
HEK293 Tl flux – counter-screen for Kir2.1 inhibitors: effect in parental HEK293 cells; shares compounds with KCNQ2 pot; 19% of 2,300 active; AID 2105; FluxOR signal as % of negative control (100 = no effect), % at 10 µM; FluxOR thallium flux fluorescence; 0% = unstimulated blank wells;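 active = dye signal at least 3 control SD above or below untreated wells in both duplicates, raw fluorescence within 3, either direction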;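 also: percent is based on the flux ratio of peak minus minimum fluorescence over baseline F0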
CHO-K1 Tl ctr – nonspecific thallium flux increase in parental CHO-K1, confirmation, counter-screen for KCNQ2 potentiator project, cell-based, FluxOR thallium flux, duplicate; shares compounds with KCNQ2 pot; 43% of 1,200 active; activity increase over 3SD of controls, % at 10 µM; parental CHO-K1 cells, FluxOR thallium flux fluorescence; zero = vehicle mean+3SD, 100% = vehicle-minus-blank window; AID 2282, 2010;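 active = signal rise of at least 3 SD above the untreated control mean, in both duplicate wells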;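 also: counter screen of KCNQ2 potentiator hits so any rise reflects channel-independent effects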
KCNQ1 pot spec – human KCNQ1 channel potentiation off-target, confirmation, selectivity assay for KCNQ2 potentiator project, cell-based, CHO, FluxOR thallium flux; activation over 3SD threshold, % at 10 µM; 28% of 1,200 active; shares compounds with KCNQ2 pot; CHO KCNQ1 stable, FluxOR thallium flux fluorescence; beyond 3SD, as % of vehicle-control signal;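 active = fluorescence ratio rise of at least 3 SD of vehicle wells above their mean, in both replicate wells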;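 also: 0% = vehicle mean plus 3 SD and 100% = vehicle minus unstimulated blank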
KCNQ2 pot confirm – rat KCNQ2 channel potentiators, confirmation, cell-based, CHO, FluxOR thallium flux, duplicate. AID 2287, 2010. CHO-KCNQ2 cells, FluxOR thallium flux fluorescence. 68% of 1,200 active. shares compounds with KCNQ2 pot. potentiation, less the hit threshold, % at 10 µM;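 active = fluorescence ratio rising 3 SD or more over the vehicle control mean in both replicates, plus primary screen hit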;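 also: peak minus minimum thallium fluorescence divided by baseline after K/Tl stimulus; 0% = vehicle mean plus 3 SD and 100% = vehicle minus unstimulated blank difference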
Kir21 spec – mouse Kir2.1 channel activation off-target, confirmation, selectivity assay for KCNQ2 potentiator project, cell-based, HEK293, FluxOR thallium flux | shares compounds with KCNQ2 pot | HEK293 Kir2.1, FluxOR thallium flux fluorescence | activity over 3SD threshold, % at 10 µM | 2% of 1,200 active | AID 2345, 2010;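 active = fluorescence ratio rise of at least 3 SD above the vehicle-control mean, seen in both replicates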;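 also: 0% = vehicle mean plus 3 SD and 100% = vehicle minus no-stimulus blank window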
KCNQ2 W236L pot – potentiators of retigabine-insensitive KCNQ2 W236L, mechanism study for KCNQ2 potentiator project, cell-based, rat KCNQ2 W236L, CHO, automated patch clamp; current increase over 3SD of negative controls (%), active compounds read high, % at 25 µM; 10% of 940 active; automated patch clamp current; shares compounds with KCNQ2 pot; AID 2558, 2010;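 active = current increase at least 3 SD of the untreated controls above them in both duplicate recordings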
Numbers without * were called inactive; i = inactive; . = no result given. In the library only some 1.6% were active in any assay of this set; here they are far more common.

SMILES	KCNQ2 inh	KCNQ2 pot	Kir21 conf inh	HEK293 Tl flux	others
CCOc1ccc(-c2nc(C#N)c(N3CCOCC3)o2)cc1	i	1.4	.	.
O=C(c1ccccc1)c1ccc(OCC(O)CNCc2ccc(F)cc2)cc1 (stereo not drawn)	i	.	26%*	i
COc1cc(C(=O)OCC(=O)NC2CCCC2)cc(NC(=O)c2ccco2)c1OC	i	11*	i	i	CHO-K1 Tl ctr=-9;KCNQ1 pot spec=-9;KCNQ2 pot confirm=-15;Kir21 spec=-18
CC(C)c1ccc(N(CC(=O)NCc2ccco2)C(=O)CCC(=O)Nc2nccs2)cc1	i	.	.	.
COc1cc(/C=C2\SC(=S)NC2=O)ccc1OS(=O)(=O)c1ccccc1	i	41*	i	i	CHO-K1 Tl ctr=-7;KCNQ1 pot spec=-12;KCNQ2 pot confirm=91*;Kir21 spec=-44;KCNQ2 W236L pot=i
O=C(Oc1ccc(C(=S)N2CCOCC2)cc1Cl)c1ccccc1F	i	.	69%*	i
CN1CCN(S(=O)(=O)c2cccc(C(=O)Nc3cc(C(F)(F)F)ccc3N3CCCC3)c2)CC1	i	.	.	.
CC1CCCC(C)N1CC(O)Cn1c2ccccc2c2ccccc21 (stereo not drawn)	i	.	.	.
CCCCc1cc(O)c(CCCC)c(O)c1	i	8.7*	.	.	CHO-K1 Tl ctr=-16;KCNQ1 pot spec=-15;KCNQ2 pot confirm=38*;Kir21 spec=-55;KCNQ2 W236L pot=i
CC(=O)Nc1cccc(-c2nc3ccccc3[nH]2)c1	i	1.6	.	.
COc1cc(C)ccc1OCc1cc(C(=O)N2CCN(C3CCCCC3)CC2)no1	i	0.32	.	.
Cc1ccc(CNC(=O)c2cn(C3CCCCC3)c(=O)c3c2c2ccccc2n3C)o1	i	.	.	.
CN(C(=O)CCS(=O)(=O)c1ccc2c(c1)oc(=O)n2C)C1CCCCC1	i	0.62	.	.
Clc1ccc(CN(Cc2ccccc2)C(c2cccs2)c2nnnn2C2CCCC2)cc1 (stereo not drawn)	i	.	.	.
Cc1ccc(/C=C2/Sc3ccc(C(=O)NCCN4CCOCC4)cc3NC2=O)cc1	i	.	.	.
CN1CCN(CCCN2c3ccccc3Sc3ccc(Cl)cc32)CC1	-9.1*	-9.1	14%*	i
Cc1ccc(/C=N/n2c(-c3cccs3)n[nH]c2=S)cc1	i	1.8	.	.
Cc1ccc(S(=O)(=O)NCC(=O)Nc2cccc([N+](=O)[O-])c2)cc1	i	0.34	.	.
O=C(NCC(c1ccc(F)cc1)N1CCOCC1)c1cccc(Br)c1 (stereo not drawn)	i	.	.	.
O=C(NCCc1ccc(Cl)cc1)C1CCN(C(=O)c2ccc(F)cc2)CC1	i	0.63	.	.
N#Cc1c(/N=C/c2cccnc2)sc2c1CCCC2	i	0.23	.	.
COc1ccc(N(C(=O)c2csnn2)C(C(=O)NC2CCCC2)c2ccccc2)cc1 (stereo not drawn)	i	.	.	.
CCn1c(=O)c(C(=O)NC(C)c2ccccc2)c(O)c2ccccc21 (stereo not drawn)	i	.	.	.
CSc1ccc(NC(=O)NCCCN2CCC(Cc3ccccc3)CC2)cc1	i	.	64%*	i
COc1cccc(/C=C/C(=O)OCC(=O)N2CCN(S(=O)(=O)c3ccc(Cl)cc3)CC2)c1	i	2	.	.
SMILES	KCNQ2 inh	KCNQ2 pot	Kir21 conf inh	HEK293 Tl flux	others
Fc1ccc(-c2cc(C(F)(F)F)nc(-n3cncn3)n2)cc1	i	6.2*	i	i	CHO-K1 Tl ctr=-11;KCNQ1 pot spec=-11;KCNQ2 pot confirm=19*;Kir21 spec=-14;KCNQ2 W236L pot=i
CC(C)(C)C(=O)/C=C/Nc1ccccc1O	i	9*	i	71%*	CHO-K1 Tl ctr=-12;KCNQ1 pot spec=78*;KCNQ2 pot confirm=59*;Kir21 spec=-14;KCNQ2 W236L pot=1.6%*
COC(=O)c1c(NS(=O)(=O)c2ccc3ccccc3c2)sc2c1CCCC2	i	6.4*	i	i	CHO-K1 Tl ctr=-4;KCNQ1 pot spec=-11;KCNQ2 pot confirm=-17;Kir21 spec=-36
CCCCNC(=S)Nc1ccc(Oc2ccccc2)cc1	i	.	.	.
O=C(NC(=S)NCCC1=CCCCC1)c1cncc(Br)c1	i	.	.	.
N#C/C(=C\c1ccc(-c2cccc([N+](=O)[O-])c2)o1)C(=O)Nc1nc(-c2cccs2)cs1	i	6.8*	i	i	CHO-K1 Tl ctr=17*;KCNQ1 pot spec=-20;KCNQ2 pot confirm=-18;Kir21 spec=-38
Cc1cc(C)c2nc(N3CCC(C(=O)NCCCN4CC(C)CC(C)C4)CC3)sc2c1 (stereo not drawn)	-6.4*	-6.4	50%*	i
CN(CC(=O)Nc1ccccc1Cl)C(=O)COC(=O)c1ccccc1[N+](=O)[O-]	i	0.49	.	.
COc1cc(/C=C/c2ccc3cccc(O)c3n2)cc(Br)c1OC	i	.	.	.
NC(=O)NCC(c1ccccc1)C1CCCCC1 (stereo not drawn)	i	.	.	.
Oc1ccc(Nc2nc(NCC3CCCO3)c3ccccc3n2)cc1 (stereo not drawn)	i	.	i	i
CN(C)/C=C/C(=O)c1ncc(C(F)(F)F)cc1Cl	i	0.51	.	.
COc1ccc(N2CCN(Cc3nc(N)nc(Nc4ccc(C)c(Cl)c4)n3)CC2)cc1	i	11*	i	i	CHO-K1 Tl ctr=60*;KCNQ1 pot spec=7.2*;KCNQ2 pot confirm=21*;Kir21 spec=-19;KCNQ2 W236L pot=i
Cc1ccc(Nc2cc(C)nc3ccc(C)cc23)cc1	i	0.17	48%*	i
CC(CCc1ccc(O)cc1)NC1c2ccccc2-c2ccccc21 (stereo not drawn)	i	2.8	33%*	i
O=C(Nc1ccc(F)cc1)NC1CCCCCCC1	i	1.1	.	.
COc1ccc(NC(=O)N(C2CCCCC2)C(C)c2cccnc2)c(OC)c1 (stereo not drawn)	i	.	.	.
CN1CCN(C2=Cc3ccccc3Sc3cc(F)ccc32)CC1	i	.	57%*	i
CCOC(=O)C1=C(C)NC(=O)NC1c1ccc(-c2ccc(Cl)cc2)o1 (stereo not drawn)	i	0.05	.	.
CCOC(=O)c1cnc2c(OC)cccc2c1Oc1ccccc1	i	.	48%*	i
Cc1ccc(S(=O)(=O)CCC(=O)c2cccc([N+](=O)[O-])c2)cc1	-13*	-13	51%*	58%*
Cc1cc(OCC(=O)OCC(=O)N(C)c2c(N)n(Cc3ccccc3)c(=O)[nH]c2=O)ccc1Cl	i	.	.	.
